For part of these data: Measured potencies and affinities stand elsewhere.
How the values were obtained:
[1] = test system: Staphylococcus aureus; assay: Antibacterial activity against Staphylococcus aureus MRSA ATCC 43300 (CO-ADD:GP_020); MIC in CAMBH media using NBS plates, by Resazurin F(560/590); format: functional; conditions: Concentration 20 uM, ASSAY_TEST Inhibition of Bacterial Growth, detection method Resazurin, Fluorescence (ex560/em590), MEDIA CAMHB, plate type 384well, CORNING #3640, time 18 hr
[2] = test system: Acinetobacter baumannii; assay: Antibacterial activity against Acinetobacter baumannii ATCC 19606 (CO-ADD:GN_034); MIC in CAMBH media using NBS plates, by Resazurin F(560/590); format: functional; conditions: Concentration 20 uM, ASSAY_TEST Inhibition of Bacterial Growth, detection method Resazurin, Fluorescence (ex560/em590), MEDIA CAMHB, plate type 384well, CORNING #3640, time 18 hr
[3] = test system: Escherichia coli; assay: Antibacterial activity against Escherichia coli ATCC 25922 (CO-ADD:GN_001); MIC in CAMBH media using NBS plates, by Resazurin F(560/590); format: functional; conditions: Concentration 20 uM, ASSAY_TEST Inhibition of Bacterial Growth, detection method Resazurin, Fluorescence (ex560/em590), MEDIA CAMHB, plate type 384well, CORNING #3640, time 18 hr
[4] = test system: Klebsiella pneumoniae; conditions: Concentration 20 uM; ASSAY_TEST Inhibition of Bacterial Growth; detection method Absorption (OD600); MEDIA CAMHB; plate type 384well; NBS; CORNING #3640; time 18 hr
[5] = test system: Candida albicans; conditions: 20 µM
[6] = test system: Cryptococcus neoformans; conditions: Concentration 20 uM; ASSAY_TEST Inhibition of Fungal Growth; detection method Resazurin; Absorption (OD600-OD570); plate type 384well; NBS; CORNING #3640

| SMILES | Inhibition [1] | Inhibition [2] | Inhibition [3] | Inhibition [4] | Inhibition [5] | Inhibition [6] |
| --- | --- | --- | --- | --- | --- | --- |
| Cc1cccc(Nc2sc(C(=O)c3cc4cc(Cl)ccc4o3)c(N)c2C#N)c1 | 1.46% | -13.03% | 6.28% | 5.96% | 0.06% | 37.64% |
| OCC(O)C1OCOC(C(O)CO)C1O (configuration not stated) | 14.61% | -8.42% | 9.4% | 8.21% | 0.45% | -5.49% |
| CC1(C)OC2C(CO)OC(n3cnc4c(S)ncnc43)C2O1 (configuration not stated) | 1.89% | -15.97% | 11.94% | 6.21% | 4.06% | -14.25% |
| O=C1C2CC3N1CCC31c3ccccc3-n3c1c2ccc3=O (configuration not stated) | 27.56% | -3.15% | 6.22% | 13.77% | 5.53% | -4.11% |
| c1ccc(CSc2nc3c[nH]cnc-3n2)cc1 | 8.72% | -4.41% | 6.08% | 8.84% | 0.41% | 13.03% |
| N=C(N)NC(=N)Nc1ccc(O)cc1 | 11.3% | -14.34% | 13.43% | 0.41% | 0.07% | -11.16% |
| Cc1n[nH]c2c([N+](=O)[O-])c(=O)[nH]c(=O)n12 | 3.86% | -12.95% | 12.3% | 7.43% | 0.29% | -13.65% |
| CC(C)=C(c1ccc(Cl)cc1)c1c(N)ncnc1N | 3.52% | -10.84% | 10.95% | 14.5% | -0.84% | -5.15% |
| Cc1cccc(N2CCN(CC(O)COc3ccccc3Cl)CC2)c1 (configuration not stated) | 6.25% | 7.51% | 7.94% | 12.03% | -0.3% | -18.69% |
| Fc1ccc(-c2cc(-c3cccs3)cc(-c3ccccc3)n2)cc1 | 2.48% | 12.33% | -3.88% | 7.87% | 6.36% | -7.45% |
| COc1cc(NCc2ccccc2O)c2ncccc2c1 | -0.91% | -6.99% | 7.11% | 7.53% | 4.54% | -12.51% |
| CC(C)c1cc(C(C)C)n2nc(N)nc2n1 | 6.67% | 8.95% | 5.1% | 0.39% | -0.42% | -7.51% |

Source: ChEMBL document CHEMBL4296182, “CO-ADD screening of NIH NCI Diversity Set V”
